Assay outcomes from PubChem BioAssay.
mHTT-CaM PPI inh = mHTT-calmodulin interaction abrogation; P42858; inhibition, % at 15 µM; AlphaScreen His-mHTT/GST-CaM binding, luminescence; 190,000 tested, 3.6% active;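 also: 0% = both proteins with DMSO and 100% = one protein alone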
Pf apPOL block = Pf-apPOL DNA polymerase inhibition; Recombinant Pf-apPOL, molecular beacon fluorescence, 1.5 h; inhibition, % at 10 µM; 210,000 tested, 0.25% active
The depositor's hits bear a star; · = not tested or not shown; ! = a repeat was not active. Compounds with a hit are over-represented: about 3.5% of the library has one in this group of screens. Rule as the data show it: active = inhibition above about 50%; inactive = the rest.

SMILES	mHTT-CaM PPI inh	Pf apPOL block
Fc1ccc(C2=CC(c3ccccc3OC(F)F)n3ncnc3N2)cc1 (centres undefined)	10.0	-5.8
Cc1ccc(S(=O)(=O)N2CC3CN(C(=O)CSc4ccncc4)CC(C2)O3)cc1	2.0	-9.3
O=C(NCc1c(F)cccc1F)C1(c2cccs2)CCCC1	-22.3	-4.9
COc1ccc(/C=C2\C(=O)Nc3ccc(Br)cc32)cc1OC	90.0*	-2.7
O=[N+]([O-])c1ccc(N2CCNCC2)cc1NCCCN1CCOCC1	10.7	-5.7
CCOc1ccc(NC(=O)c2cc3cc4ccc(Cl)cc4nc3o2)cc1	-7.0	0.7
O=C(NCc1cccnc1)C1CCC(c2ccc(F)cc2)N(C(=O)c2ccccc2)C1 (centres undefined)	22.9	-3.3
CCC(=O)NC(c1ccc(OC)c(OC)c1)c1ccc2cccnc2c1O (centres undefined)	100.0*	94.1*!
CN1CCN(C(=O)c2ccc(N3CCNC(c4ccccc4)C3)nc2)CC1 (centres undefined)	-3.7	-3.1
COc1ccc(C2CC(=O)Oc3c(C(CCN4CCN(c5ccccc5)CC4)c4ccc(N(C)C)cc4)c(OC)cc(OC)c32)cc1 (centres undefined)	72.8*	-6.7
CCN(CC)c1ccc(CN2CCN(c3ncccn3)CC2)cc1	7.7	-9.8
COc1cccc2c1NC(c1ccccc1Br)C1CC=CC21 (centres undefined)	38.0	2.8
COc1ccc(N2C(=O)C3C(c4ccc(OC)cc4O)NC(C)(C(=O)O)C3C2=O)cc1 (centres undefined)	-3.0	-10.9
O=C(c1ccco1)N1CCC(c2nc(C3CC3)n[nH]2)CC1	-5.7	-3.3
O=C(NCCc1ccccc1)C1CCCN(C(=O)c2cccc(Cl)c2)C1 (centres undefined)	30.3	1.0
O=[N+]([O-])c1cc2c(cc1CN1CCN(c3ccccc3)CC1)OCO2	15.3	-1.0
CCC1Oc2ccc(NC(=O)C3CCCC3)cc2CN(C(C)C)C1=O (centres undefined)	-5.4	-2.3
O=C1N/C(=C\c2ccc(N3CCCC3)cc2)C(=O)N1Cc1ccccc1Cl	13.0	87.7*
O=C1CC(c2ccccc2)CC2=C1C(c1cccc(F)c1)Nc1ccccc1N2 (centres undefined)	9.0	-5.2
Cc1cc(C)c(S(=O)(=O)NCCn2c(C)cc3ccccc32)c(C)c1	62.0*	6.5
CS(=O)(=O)N1CCN(C(=O)CN2CCN(c3ccc4c(c3)OCCO4)C2=O)CC1	-9.1	-3.5
Cc1cc(C)c(S(=O)(=O)N=C2C=CC(=O)C=C2)c(C)c1	39.0	-3.5
COc1ccc(NC(C)=O)cc1NC(=O)c1sc2nc(-c3ccccc3)cn2c1C	52.0*	-3.2
CCCn1c(=O)c2cc(C(=O)Nc3ccccc3)nn2c2ccccc21	-12.5	-1.2
COc1ccc(N=c2oc3c(C)ncc(CO)c3cc2C(=O)Nc2ccccc2)c(OC)c1	8.0	2.8
SMILES	mHTT-CaM PPI inh	Pf apPOL block
COc1ccc(CCNC(=O)C2CCc3nc(N4CCC(C)CC4)ncc3C2)cc1OC (centres undefined)	9.0	0.4
Cc1cc(C)cc(C(=O)N2CCCC2COc2ccc(C(=O)NC(C)C)cc2)c1 (centres undefined)	21.8	-2.7
Cc1ccc(S(=O)(=O)N(CC(=O)Nc2ccc3c(c2)OCO3)c2cccc(C)c2C)cc1	32.0	-0.1
O=C(Cn1cnc2c(c1=O)CCN(Cc1ccccc1)C2)Nc1ccccc1F	13.4	-2.9
COc1ccc(C(=O)N2CCCCCC2)cc1OC	-29.1	-12.3
COc1ccc(C2=CC(c3cccc(OC)c3OC)n3ncnc3N2)cc1 (centres undefined)	-2.0	-6.4
CCCN1CCN(c2ncc3c(n2)CCN(Cc2cccc(Br)c2)C3)CC1	45.2	-5.8
CCOC(=O)c1oc2ccccc2c1NC(=O)C12CC3CC(CC(C3)C1)C2	-5.2	0.2
CC(=O)C1=C(C)NC(SCC(=O)c2ccc(Cl)c(Cl)c2)=C(C#N)C1c1ccco1 (centres undefined)	54.2*	2.1
CCOc1ccc(N2C(=O)CC(NCc3ccc(F)cc3)C2=O)cc1 (centres undefined)	-11.9	-0.7
COC(=O)C(C)NC(=O)N1CCC2(CC1)Nc1cc(F)ccc1-n1cccc12 (centres undefined)	37.9	3.5
O=C(O)C1CSC(c2cccc([N+](=O)[O-])c2)N1 (centres undefined)	4.0	1.5
O=C(CN1C(=O)/C(=C/c2ccccc2F)Sc2ccccc21)N1CCCCC1	-4.0	0.6
CC1CN=C(N(C(=O)Nc2cccc(Cl)c2)c2ccc(F)c(Cl)c2)S1 (centres undefined)	·	-23.9
CCOc1cccc2c1OC(c1ccc(OC)cc1)N1N=C(c3ccc(C)o3)CC21 (centres undefined)	81.0*	-14.5
CCc1nc(-c2ccccc2O)n(-c2ccccc2)n1	2.1	-7.9
C[C@H]1C(c2ccc(F)cc2)=NN(c2ccccc2)[C@@H]1CO	-85.1	0.2
O=c1/c(=C/c2ccc(Br)c([N+](=O)[O-])c2)sc2nc3ccccc3n12	-6.0	2.2
Cc1cc(C)c(C)c(S(=O)(=O)N2CCc3nc[nH]c3C2)c1C	24.3	1.9
CCN(CC)c1ccc(N=Cc2ccc(O)cc2)cc1	86.0*	-8.1
Cc1c(Cl)cccc1NC(=O)CN1CCc2ccccc2C1C(=O)N1CCC(C)CC1 (centres undefined)	69.0*	-5.6
CC(NC(=O)c1ccc(-c2ccsc2)nc1)c1ccc(F)cc1 (centres undefined)	-2.4	-3.6
COc1cccc(Nc2ccccc2C)c1	14.7	-2.8
CC(=O)N1N=C(c2ccccc2)CC1c1ccc(N(C)C)cc1 (centres undefined)	19.0	-7.3
Cc1ccc(N=Cc2c(C)c(Cl)c(C)c([N+](=O)[O-])c2O)c(O)c1	8.0	2.0
SMILES	mHTT-CaM PPI inh	Pf apPOL block
COc1cc(C(=O)Nc2nc(-c3ccccn3)cs2)cc(OC)c1OC	100.0*	5.4
COc1ccc(-c2cnc(-c3c(O)c(C)nc4ccccc34)o2)cc1	60.0*	-1.0
CCC(C)C(=O)N1CCc2nc3cc(-c4ccc(OC)cc4)[nH]n3c(=O)c2C1 (centres undefined)	0.6	-3.5
COc1nc(-c2cccs2)cc(-c2ccc(C)cc2)c1C#N	-36.0	53.3*
O=C1CC(c2ccccc2Cl)c2c(n[nH]c2-c2ccccc2)N1 (centres undefined)	69.4*	1.7
CSc1nc2nccc(NC(=O)c3cccc(C)c3)n2n1	·	1.7
CC(=O)Nc1cccc2c(C(=O)N3CCN(C4CCCCC4)CC3)ccnc12	-1.6	2.7
O=C(O)C1C2CCC(O2)C1C(=O)NCc1ccc(F)cc1 (centres undefined)	-2.0	5.5
CC1(C)CC(=O)C2=C(C1)OC(N)=C(C#N)C2c1cn(-c2ccccc2)nc1-c1ccc(Cl)cc1 (centres undefined)	100.2*	0.8
O=C1C=CC(=O)C(C2=C3C(=O)N(CCc4ccccc4)CC(=O)N3CCC2)=C1	80.0*	-5.2
CC(C)C(=O)N1CCc2c(c(C(=O)NCc3ccccc3)nn2C)C1	0.2	-5.9
Cc1cccc(C2=NN(c3ccccc3)[C@H](CO)[C@H]2c2ccc(Cl)cc2)c1	91.5*	-3.3
CC(C(=O)O)n1nnc(-c2ccccc2)n1 (centres undefined)	2.5	-4.4
CCCNC(=O)c1c(O)c2ccccc2n(C)c1=O	13.3	-1.4
O=C(CSc1nc2ccccc2[nH]1)Nc1cc(C(F)(F)F)ccc1Cl	50.0*	-3.8
